According to PubChem BioAssay AID743363 (Broad Institute, 2014):
Active and inactive are the calls of the source. How the calls were made is not given here.

Experiment: BioD-coupled fluorescence displacement counter-assay – biochemical, dry powder samples, counter-screen, dose response (AID 743363)
Conditions: FL-DTB/streptavidin fluorescence displacement counter-screen; series mostly up to 10 µM

Structure (SMILES) | outcome
CN1c2ccc(-c3cccc(F)c3)cc2[C@@H]2[C@@H](CCN2C(=O)c2ccc3c(c2)OCO3)[C@H]1CO | inactive
COc1cc(C(=O)N2CCN(c3ccc(C(C)=O)cc3)CC2)cc2c1OCO2 | inactive
O=C(c1ccc2c(c1)OCO2)N1CCN(c2ccc(S(=O)(=O)C(F)F)cc2)CC1 | inactive
CC(=O)c1ccc(N2CCN(C(=O)c3ccc4c(c3)OC(F)(F)O4)CC2)cc1 | inactive
COCC(=O)N1CC[C@@H]2[C@@H](CO)N(C)c3ccc(-c4cccc(F)c4)cc3[C@@H]21 | inactive
CC(=O)c1ccc(N2CCN(C(=O)c3ccc4ocnc4c3)CC2)cc1 | inactive
COc1ccc(C(=O)N2CCN(c3ccc(C(C)=O)cc3)CC2)cc1OC | inactive
O=C(c1ccc2c(c1)OCO2)N1CCN(c2ccc(S(=O)(=O)C(F)(F)F)cc2)CC1 | inactive
O=C(c1ccc2c(c1)OCO2)N1CCN(c2ccc(C(F)(F)F)cc2)CC1 | inactive
CN1c2ccc(-c3cccc(F)c3)cc2[C@H]2[C@H](CCN2C(=O)Cc2cccnc2)[C@H]1CO | inactive
CC(=O)c1ccc(N2CC3(CN(C(=O)c4ccc5c(c4)OCO5)C3)C2)cc1 | inactive
COC(=O)c1ccc(N2CCN(C(=O)c3ccc4c(c3)OCO4)CC2)cc1 | inactive
CC(=O)c1ccc(N2CCN(C(=O)c3ccc4c(c3)OCO4)[C@H](C)C2)cc1 | inactive
O=C(c1ccc2c(c1)OCO2)N1CCN(c2ccc(OC(F)(F)F)cc2)CC1 | inactive
CN1c2ccc(-c3cccc(F)c3)cc2[C@@H]2[C@@H](CCN2C(=O)c2ccc3c(c2)OCO3)[C@@H]1CO | inactive
